Compound activity (PubChem BioAssay)
Shown are actives, neighbours in structure and some others; about 1.5% of the full set was active somewhere.
EBV gp42 inh: blocks Epstein-Barr virus glycoprotein 42 binding. Q1HVG2. Fluorescence polarization binding assay, mP read-out. inhibition, % (tested at 21.74 µM). hit rate 0.42% among 220,000; in the data active means inhibition above about 50%
Target sequence (Q1HVG2 whole entry, looked up): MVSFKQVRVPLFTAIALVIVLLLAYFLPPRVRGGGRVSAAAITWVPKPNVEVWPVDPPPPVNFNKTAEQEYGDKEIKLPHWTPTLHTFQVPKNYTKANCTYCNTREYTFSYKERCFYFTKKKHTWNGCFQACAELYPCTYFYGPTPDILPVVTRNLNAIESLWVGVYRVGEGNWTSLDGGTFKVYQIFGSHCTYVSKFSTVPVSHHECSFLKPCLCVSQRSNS
MEX-5 binding: C. elegans MEX-5 TCR-2 RNA binding activity. Q9XUB2. MEX-5/FITC-TCR2 RNA binding, fluorescence polarization; hits give low values. activity score (negative = inhibition of binding), % at 10 µM. hit rate 0.38% among 300,000. AID 1832;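 active means inhibition past about -25% in most replicates, and total fluorescence under double the plate's negative control median, limit read from the data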;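 further: 0% = DMSO and -100% = 5 µM competing unlabeled TCR2 RNA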
BCLXL inh: inhibitors of human Bcl-xL | Q07817 | GST-Bcl-xL / FITC-Bim BH3 peptide fluorescence polarization | inhibition, % at 10.9 µM | hit rate 0.7% among 320,000 | AID 2129;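 active means inhibition above the mean of all tested compounds plus 3 SD, cutoff set per campaign, cut at about 30% in these data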;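 further: 0% = DMSO wells and 100% = unlabeled Bim-BH3 peptide competitor; inhibitors lower millipolarization by displacing the labeled peptide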
E coli Lon inh: inhibits E. coli Lon protease; inhibition, % at 7.94 µM; hit rate 0.42% among 360,000; purified E. coli Lon protease, fluorescence polarization; in the data active means inhibition above about 13%, passing the limit was not always enough;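 further: 0% = enzyme with probe and DMSO and 100% = no enzyme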
GLD-1 RNA inh: GLD-1-TGE RNA interaction inhibition (C. elegans); Q17339; purified GLD-1 + fluorescein TGE RNA, fluorescence polarization; inhibition, % at 5.96 µM; hit rate 0.44% among 320,000; AID 2280;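 active means percent inhibition above a per-plate cutoff, the plate mean of test compounds plus 3 SD, cut at about 30% in these data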;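 further: 0% = DMSO wells with GLD-1 and probe and 100% = wells lacking GLD-1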
Target sequence (Q17339 whole entry, looked up): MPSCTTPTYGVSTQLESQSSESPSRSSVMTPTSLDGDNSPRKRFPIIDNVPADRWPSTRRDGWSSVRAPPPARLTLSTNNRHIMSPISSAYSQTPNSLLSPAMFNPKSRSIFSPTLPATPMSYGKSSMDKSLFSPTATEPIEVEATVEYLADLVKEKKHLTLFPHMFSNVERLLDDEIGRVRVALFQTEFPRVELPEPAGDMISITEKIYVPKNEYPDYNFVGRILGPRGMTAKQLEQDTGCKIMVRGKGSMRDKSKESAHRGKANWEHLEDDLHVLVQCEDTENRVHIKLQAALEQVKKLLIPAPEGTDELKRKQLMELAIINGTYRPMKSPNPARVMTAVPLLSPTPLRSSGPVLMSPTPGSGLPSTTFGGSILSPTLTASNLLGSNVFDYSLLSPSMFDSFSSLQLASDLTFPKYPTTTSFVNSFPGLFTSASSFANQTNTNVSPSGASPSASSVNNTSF
MCL1-BIM inh: MCL1-BIM-BH3 interaction inhibition (human). Q07820. GST-MCL1 / FITC-Bim-BH3 fluorescence polarization. inhibition, % at 10.9 µM. hit rate 0.68% among 320,000. AID 2057;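 active means inhibition above the mean inhibition of all tested compounds plus 3 SD, set per campaign, cut at about 40% in these data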;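 further: 0% = DMSO wells and 100% = unlabeled Bim-BH3 peptide control; higher means more loss of mP so more displacement of Bim peptide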
* = called active by the depositor; u = inconclusive; x = not tested or not shown.

SMILES | EBV gp42 inh | MEX-5 binding | BCLXL inh | E coli Lon inh | GLD-1 RNA inh | MCL1-BIM inh
Cc1cc2[nH]c(=O)cc(-c3ccccc3)n2n1 | x | 0 | 5 | 0 | -2 | 5
COc1ccc2nc(N/C(N)=N/S(C)(=O)=O)nc(C)c2c1 | -10 | -2 | 2 | 2 | -2 | -5
Cc1ccc(C2C3=C(CCCC3=O)Nc3[nH]c(=S)[nH]c(=O)c32)cc1 (stereo not drawn) | 82* | -1 | 8 | 2 | 3 | -3
C=CCSc1nnc(N2C(=O)C(O)=C(C(=O)c3ccco3)C2c2ccccc2F)s1 (stereo not drawn) | x | -35* | 27 | 4 | 25 | 34
CN(C)c1ccc(C=C2C(=O)OC(C)(C(C)(C)C)OC2=O)cc1 (stereo not drawn) | -192 | -7 | -15 | -22 | -14 | -13
COc1cccc(Nc2ncccc2C(=O)NCc2ccccc2)c1 | 68* | x | x | -4 | x | x
COc1ccc2nc3cccc(OC)c3nc2c1 | 26 | 1 | 46* | 7 | 24 | 33
COc1cc(Cl)c(C)cc1NC(=O)COC(=O)C1=COCCO1 | x | -2 | 3 | 0 | 6 | 4
Cc1nnc(N2C(=O)C(O)=C(C(=O)c3ccco3)C2c2ccc(C(C)C)cc2)s1 (stereo not drawn) | 72* | -27* | 40* | -5 | 40* | 37
O=C(Cn1cc2c(n1)CCCC2)NCc1ccccn1 | 53* | -9 | 26 | 10 | 20 | 31
Cn1c(Cc2ccccc2)nnc1SCC(=O)c1cccs1 | -4 | 0 | -8 | 4 | 6 | -10
CCN(CC)S(=O)(=O)c1ccc(N2CCOCC2)c(NC(=O)c2ccccc2)c1 | 4 | 1 | 6 | 3 | -4 | 12
Cc1ccc(CNC(=O)c2c(-c3ccccc3Cl)noc2C)cc1 | x | 0 | -1 | -3 | -1 | -1
CCn1ncc(S(=O)(=O)N2CCN(c3cccc(OC)c3)CC2)c1C | x | 1 | 7 | -3 | 0 | -2
CC1=C(C#N)c2nc(N)c(C#N)c(C)c2/C1=C\c1ccc(-c2ccccc2C(=O)O)o1 | 8 | -52* | x | -6 | x | x
COc1ccc(/C=C(\NC(=O)c2ccc(C)cc2)C(=O)Nc2ccc(C(=O)O)cc2)cc1 | x | 0 | 4 | -10 | -2 | 5
CN(C)c1cccc(C(=O)NCc2ccccc2)c1 | -2 | -2 | 2 | 0 | 5 | 3
CCCN(CCC)S(=O)(=O)c1ccc(C(=O)OCCN2C(=O)c3cccc4c(N5CCOCC5)ccc(c34)C2=O)cc1 | 135* | u | 4 | -44 | -12 | -15
Cc1ccc(S(=O)(=O)CCC(=O)OCC(=O)Nc2ccc(N3CCOCC3)cc2)cc1 | x | -2 | 1 | -13 | -3 | -3
CC1Cc2ccccc2N1C(=O)CN1CCC(n2nnc3cc(C(F)(F)F)ccc32)CC1 (stereo not drawn) | 100* | 2 | 0 | -10 | -2 | 0
C/C(CC(=O)NC12CC3CC(CC(C3)C1)C2)=N\NC(=O)c1cnccn1 | -4 | -1 | 6 | -9 | -7 | 13
CSc1ccccc1C(=O)N1CCC2(CC1)CC(=O)c1ccccc1O2 | x | 0 | 3 | 1 | 3 | 0
N#C/C(=N\Nc1ccc(Cl)cc1)C(=O)c1ccsc1 | -4 | -38* | 6 | -1 | -1 | 8
COc1ccc(/C=C/C(=O)N2CCN(c3ccccn3)CC2)c2ccccc12 | -6 | 0 | 3 | 11 | 0 | 2
Cc1ccc2c(c1)C1C=CCC1C(C(=O)O)N2 (stereo not drawn) | 79* | -1 | 62* | x | 10 | 108*
SMILES | EBV gp42 inh | MEX-5 binding | BCLXL inh | E coli Lon inh | GLD-1 RNA inh | MCL1-BIM inh
N#CC1(C#N)C(C(N)=O)C1c1ccccc1 (stereo not drawn) | -14 | 3 | 1 | -9 | 1 | 0
Cc1c(C(=O)Nc2c(N)nc(SCC(=O)NCC3CCCO3)[nH]c2=O)cccc1[N+](=O)[O-] (stereo not drawn) | x | 1 | 6 | 2 | 0 | 3
CCC(C)n1c(=N)c(C#N)cc2c(=O)n3cc(C)ccc3nc21 (stereo not drawn) | -10 | -34* | 10 | 1 | 9 | 5
S=c1nc(-c2csc3c2CCCC3)[nH][nH]1 | -4 | 2 | 10 | 4 | 2 | 11
CCOC(=O)c1cc(-c2ccccc2)sc1NC(=S)Nc1cc(C)ccn1 | -87 | -57* | 2 | -2 | -1 | 3
CCC(C)NC(=O)c1ccc(CSCc2cccc(F)c2)o1 (stereo not drawn) | 110* | -1 | 5 | -2 | -2 | 7
COc1ccc(Nc2cccccc2=O)cc1 | -3 | 0 | 0 | -3 | 4 | 2
Cn1c(=O)n(C)c2cc3[nH]cnc3cc21 | x | -3 | 8 | -1 | 5 | 6
CCCCc1ncc(CN2CCC(n3nccc3NC(=O)C(OC)c3ccccc3)CC2)[nH]1 (stereo not drawn) | x | -3 | 9 | -4 | 5 | 10
CCCCNC(=O)C1(C)CCCCN1C(=O)c1cncc(Br)c1 (stereo not drawn) | x | x | x | 2 | x | x
O=C(O)c1cc([N+](=O)[O-])ccc1NCc1ccccn1 | x | x | 31* | 5 | 16 | 23
CCC1CCc2sc(C(=O)OCC(=O)N(CCOC)c3c(N)n(Cc4ccccc4)c(=O)[nH]c3=O)cc2C1 (stereo not drawn) | x | 4 | 2 | -10 | 5 | -2
O=S(=O)(Nc1cc(Sc2ncn[nH]2)c(O)c2ccccc12)c1ccccc1 | -17 | x | x | 4 | x | x
COc1ccc(Br)cc1-c1noc(-c2ccccc2)n1 | -15 | -1 | 1 | 1 | -9 | -3
O=C(NCCOc1ccccc1)C1Nc2ccc(OC(F)(F)F)cc2C2C=CCC12 (stereo not drawn) | x | 3 | -3 | 3 | 0 | 7
O=C(COC(=O)c1cnccn1)Nc1ncc(C(F)(F)F)cc1Cl | x | x | x | -12 | 12 | x
CCCn1nc(-c2ccccc2)c2nc3ccccc3nc21 | 65* | x | 24 | x | -12 | 8
CCCn1c(O)c(CN2CCCCC2)c(C)c(C#N)c1=O | -4 | -51* | 24 | 5 | 23 | 18
CN1CCN(C2CN(C3CCCC3)S(=O)(=O)C2)CC1 (stereo not drawn) | x | x | x | -5 | x | x
O=C(NC1CCCc2ccccc21)c1cccc(F)c1 (stereo not drawn) | x | x | x | 5 | x | x
Cc1ccc2oc(=O)c(/C=C(\O)c3ccccc3)nc2c1 | 59* | -5 | -1 | 3 | -1 | -13
Nc1ncnc2c1ncn2[C@@H]1O[C@H](CNS(=O)(=O)CCCCl)[C@@H](O)[C@H]1O | x | x | x | -11 | -6 | x
CS(=O)(=O)c1ccc(-c2csc(-c3cccnc3)n2)cc1 | x | -2 | 31* | -6 | -2 | 5
CCC(=O)NCCn1c(C)cc2ccccc21 | -1 | -1 | 19 | 5 | 25 | 18
COc1ccc(OC)c2[nH]c(=O)c(CCNS(=O)(=O)c3ccc(C)cc3)cc12 | 8 | 0 | 6 | -13 | -2 | 6
